Pf Dd2 growth: qHTS Primary assay for Inhibitors of Plasmodium falciparum Dd2 growth in vitro | P. falciparum Dd2 growth, SYBR Green, 72 h | Potency, µM (doses to about 28.9 µM), for inactives: at the highest dose activity, negative = inhibition, most hits filed as inhibitors | actives 4.3% (n = 120,000) | AID 1347417, 2020; active = well fitted inhibition curve with a large enough effect;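 also: plate controls were DMSO vehicle for no effect and reference drug for full effect; nearly all actives have a fitted effect of over 65% in size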
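Readout: SYBR Green fluorescence, 485 nm excitation, 535 nm emission, after ~16 h lysis at 37C. Before that, Dd2-infected red cells (2.5% hematocrit) grew 72 h with compound, 29 uM top final concentration.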
Starred values were filed as active, the others as inactive; i = inactive; [ ] = another dose, or the depositor's remark. This excerpt belongs to a sample that is enriched for hits. Potency is read from the fitted curve at half-maximal effect.

SMILES	Pf Dd2 growth
COc1ccc(CN2Cc3[nH]cnc3C[C@H]2C(=O)NCc2ccc(Cl)cc2)c2ccccc12	i
CCNC(=O)[C@@H]1C[C@H](n2cc(C(C)(C)NC(=O)c3ccccc3C)nn2)CN1	-9%
Cc1ccc(N2C(=O)CSC23C(=O)N(CC(=O)Nc2ccc(C(C)C)cc2)c2ccccc23)cc1C (stereo not given)	13µM*
CN1CCN(C(=O)c2ccc3c(c2)N(Cc2c(F)cccc2Cl)C(=O)c2ccccc2S3)CC1	0.2µM*
Cc1cc(C)cc(CCC(=O)N2CCC3(CC2)C(C(=O)O)CC(=O)N3C)c1 (stereo not given)	-21%
Cc1ccc(CNC(=O)C2CCN(C(=O)c3ncn4c3COC(c3ccc(Cl)cc3)C4)CC2)cc1 (stereo not given)	-28%
COCCN(Cc1ccco1)C(=O)c1cc2c(=O)[nH]c3ccc(C)cc3c2s1	i
CC(C)C[C@H](NC(=O)Cn1nc2c(cc1=O)CCCCC2)C(=O)O	-8%
Cc1ccc(NC(=O)c2c(NC(=O)C(F)(F)F)sc3c2CCCCC3)cc1	4µM*
COCC(=O)Nc1ccc([C@H]2OCC(=O)N(Cc3cccnc3)[C@@H]2CO)cc1	14%[44.1 µM]
COCCN1C(=O)CCc2cc(NC(=O)c3ccc(F)cc3)ccc21	-13%
Cc1cc(OCCN(C)C)c(C)c2c1CC[C@@H]([C@H](C)C(=O)NCc1ccccc1)C2	-24%[44.1 µM]
CCOC(=O)c1c(C)oc2nc(C)nc(NCC3CCN(Cc4ccc(C)cc4)CC3)c12	7.1µM*
Cc1ccccc1-c1ccc2n(c1=O)C[C@H]1C[C@@H]2CN(C(=O)c2cccs2)C1	-16%[44.1 µM]
Cc1noc(C)c1[S+](=O)([O-])N1CCC2(CC1)CNC(=O)c1ccccc1O2	-21%
Cn1nccc1OCc1cn2c(=O)n(C)cc(-c3ccccc3F)c2n1	i
CSc1ccc(CNC(=O)C2CCN(c3cc(C(F)(F)F)ncn3)CC2)cc1	i
Cc1cnc(C2CC2)n1CCNC(=O)C(C)C	5%
c1cnc2nc(C3CCNC3)[nH]c2c1 (stereo not given)	24%[44.1 µM]
COc1cc(-c2noc(CN3CCN(c4ccccc4)CC3)n2)cc(OC)c1OC	14%
COc1ccc(-c2ccc3ncc(Nc4cccnc4OC)n3n2)cc1OC	-6%[44.1 µM]
CCOc1cccc(CC(=O)NCc2ccc3c(c2)CCN3C(=O)c2cccc(C)c2)c1OCC	-14%
CC[C@H]1CN(C(=O)Nc2cccc(C(F)(F)F)c2)CC[C@H]1CC(=O)NCc1ccc(OC)cc1	i
CCn1ccc(C(=O)N2CCC(c3nn(C)c4c3COCC4)CC2)n1	i[5.79 µM]
Cc1cccc(C(=O)N2CCCCCCNC(=O)[C@@H]3CCCC[C@@H]32)c1	0%
SMILES	Pf Dd2 growth
CCCNC(=O)C(NC(=O)c1cccc(OC)c1)C1CCN(C(=O)c2cccc(OC)c2)CC1 (stereo not given)	-4%
Cc1cc(C(=O)N(CCC(=O)NCc2ccccc2)CCC(C)C)c(C)o1	-15%
O=C(Cc1cccc(F)c1)N1CCCC(c2nc(C3CCOCC3)no2)C1 (stereo not given)	21%
O=C(c1ccc2c(c1)OCO2)N1CCC(N2CCOCC2=O)CC1	4%
Cn1cnc(C(=O)N2CC(F)(F)C[C@H]2c2nc(C3CC3)no2)c1	3%
COc1ccc(-c2cc(-c3cnc4[nH]ccc4c3)cn3cncc23)cc1	6.3µM*
COc1ccc(-c2nc(CSc3nncn4c3cc3occc34)c(C)o2)cc1	10µM*
CC(C)c1ccc(-c2noc(SCC(=O)N(C)c3ccc(F)cc3)n2)cc1	0.79µM*
O=C(c1ccccc1)N1C[C@@H]2C[C@H](C1)c1c(-c3cccnc3)ccc(=O)n1C2	0%[44.1 µM]
COc1ccccc1C(=O)NC[C@H]1Cn2c(-c3ccc4c(c3)OCCO4)cnc2CO1	-1%[44.1 µM]
CN1CCC(N2CCN(S(=O)(=O)c3ccccc3C(F)(F)F)CC2)C1=O (stereo not given)	-15%
O=C(c1ccc2ccccc2n1)N1CCC(n2c(=O)[nH]c3ccccc32)CC1	-21%
c1nc(N2C[C@@H](c3ccc4c(c3)OCO4)[C@@H]3[C@H]2C2CCN3CC2)c2[nH]cnc2n1	-14%
Cn1nnnc1SCCNCc1ccccc1Cl	-23%
Cc1noc(C)c1C(=O)N1Cc2ccccc2OC2(CCN(C(=O)CN(C)C)CC2)C1	27%
CCn1cc(S(=O)(=O)N2CCCCC2c2nc(-c3ccncc3)n[nH]2)cn1 (stereo not given)	-10%
CC(C)C[C@@H]1N[C@H](C(=O)O)Cc2cn(Cc3nccn3C)c3cccc1c23	i
O=[S+]1([O-])NCC2(CCN(Cc3c(F)cccc3F)C2)Oc2ccncc21 (stereo not given)	9%
Cc1cccc(OCC(=O)Nc2c(C(=O)N3CCN(c4ccccc4F)CC3)oc3ccccc23)c1	-20%
O=C(NC1CCCC1)c1ccc2c(=O)n(Cc3ccccc3)c(SCc3cccc(F)c3)nc2c1	17%
Cc1c(CN2CCCC(CNC(=O)c3cccc4ccccc34)C2)[nH]c2ccccc12 (stereo not given)	11µM*
NC[C@H]1O[C@H](Cc2cc(-c3ccc(F)cc3)on2)CC[C@@H]1O	i
Cc1ccsc1CN(Cc1ccco1)c1cnc(S(C)(=O)=O)nc1C(=O)Nc1ccc(Cl)cc1	4.5µM*
CCOC(=O)c1c(C)oc2nc(C)nc(N3CCN(c4cc(Cl)ccc4C)CC3)c12	8.9µM*
Cc1ccc(/C=C/c2onc(C)c2S(=O)(=O)N2CCC(C(=O)Nc3ccc(Br)c(C)c3)CC2)cc1	2%
SMILES	Pf Dd2 growth
CN1C[C@@H](NC(=O)c2ccc3c(c2)OCO3)C[C@H]1c1nc(-c2ccc(Cl)cc2)no1	10µM*
COc1ccc(Cl)cc1-n1nc(C2CC2)nc1C(C)Cn1cncn1 (stereo not given)	-14%
CCCOC(=O)c1cccc(Nc2nc(C(=O)OCC)nc3ccccc23)c1	5.6µM*
CCc1noc(-c2cn(C3CCN(C(=O)c4cccc(F)c4)C3)nn2)n1 (stereo not given)	i
COc1ccc(CNC(=O)c2cc3n(n2)CC(c2ccc4c(c2)OCO4)OC3)cc1OC (stereo not given)	-23%
CC(=O)N1CC(=O)Nc2ccc(F)cc2C1c1ccccc1 (stereo not given)	20%
COc1ccc(C(=O)N2C[C@@H](Oc3ccccc3)C[C@H]2C(=O)N2CCCC2)c(OC)c1	i
CCOC(=O)C1=C(CN2CCN(c3cccc(Cl)c3)CC2)NC(=O)NC1c1ccc(Cl)cc1 (stereo not given)	i
O=C(Nc1cccc(C(F)(F)F)c1)O[C@@H]1CO[C@H]2[C@@H]1OC[C@@H]2n1cc(-c2ccccn2)nn1	10µM*
O=C(NCc1ccc(Cl)cc1)c1ccc2ccnn2c1	-28%[44.1 µM]
COC(=O)[C@H](NC(=O)[C@@H]1C[C@H](NC(=O)Nc2ccc(OC)cc2)CN1C(=O)C=C(C)C)C(C)C	-16%
C[C@@H]1CN(C(=O)Cc2ccc3c(c2)OCO3)C[C@]1(C)O	0%
COc1ccc(CN2Cc3[nH]cnc3C[C@H]2C(=O)NCc2ccc(C#N)cc2)c2ccccc12	-12%
COCC1CN(C2CCC2)CC12CCN(C(=O)c1ccc(OC)c(F)c1)CC2 (stereo not given)	5µM*
CC(=O)N[C@@H]1CN(Cc2cccc(C#N)c2)C[C@H]1CO	18%
CCOC(=O)c1c(NC(=O)COc2ccc(CC)cc2)sc2c1CCCC2	7%
CCOc1cc(=O)n2c(c1C(=O)NCCCN1CCCc3ccccc31)CCCCC2	-19%
COc1ccc(-n2nc(C3CCCN(C(=O)C(C)(C)C)C3)[nH]c2=O)cc1 (stereo not given)	i
COc1cccc(C2C(C(=O)Nc3ccccc3)=C(C)Nc3nc(-c4ccccc4)nn32)c1OC (stereo not given)	i
